Measured values from PubChem BioAssay AID2284370 (EPA ToxCast).
Inconclusive results are not listed. Calls of active or inactive are those of the source. How the source made its calls: active means hit-call score of the fitted dose curve at least 0.9, where 1 is the maximum; inconclusive means response in the unintended direction; inactive means score below 0.9.

What follows are compounds tested against human Androgen Receptor (AR), AR (gene 367) (UniProt P10275) (assay: ATG_hAR_EcoTox2: Attagene TRANS-FACTORIAL EcoTox-2 HepG2 Assay for human Androgen Receptor (AR)).
Sequence of human Androgen Receptor (AR), AR (gene 367) (P10275 whole entry, looked up): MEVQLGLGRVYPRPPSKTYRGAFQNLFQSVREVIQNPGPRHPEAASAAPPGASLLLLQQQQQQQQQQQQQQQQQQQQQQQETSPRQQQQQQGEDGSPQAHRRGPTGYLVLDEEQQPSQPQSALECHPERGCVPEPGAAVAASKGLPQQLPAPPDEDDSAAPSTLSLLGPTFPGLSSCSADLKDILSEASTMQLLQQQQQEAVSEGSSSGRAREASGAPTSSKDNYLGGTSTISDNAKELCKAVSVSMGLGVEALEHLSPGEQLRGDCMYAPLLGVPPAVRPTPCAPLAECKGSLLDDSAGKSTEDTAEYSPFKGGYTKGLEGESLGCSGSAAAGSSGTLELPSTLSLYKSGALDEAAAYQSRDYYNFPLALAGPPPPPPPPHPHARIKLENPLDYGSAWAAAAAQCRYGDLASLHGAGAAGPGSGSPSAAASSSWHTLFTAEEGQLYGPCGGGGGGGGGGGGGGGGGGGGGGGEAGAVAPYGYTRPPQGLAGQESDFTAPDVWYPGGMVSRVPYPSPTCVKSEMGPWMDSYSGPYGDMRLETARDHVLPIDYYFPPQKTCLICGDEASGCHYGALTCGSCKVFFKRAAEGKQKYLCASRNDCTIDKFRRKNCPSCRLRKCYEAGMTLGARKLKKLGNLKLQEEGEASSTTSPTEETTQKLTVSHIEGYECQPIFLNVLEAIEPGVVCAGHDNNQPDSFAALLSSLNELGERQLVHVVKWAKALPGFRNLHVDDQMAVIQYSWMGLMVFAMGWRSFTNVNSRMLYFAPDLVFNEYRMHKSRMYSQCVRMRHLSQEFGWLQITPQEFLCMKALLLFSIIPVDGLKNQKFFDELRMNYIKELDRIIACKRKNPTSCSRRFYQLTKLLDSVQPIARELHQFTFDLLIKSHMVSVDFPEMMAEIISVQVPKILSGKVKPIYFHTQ
Method: ATG_EcoTox2 is a cell-based, multiplexed assay created by modifying the existing Attagene TRANS-FACTORIAL system to include a panel of nuclear receptors from some or all the following species: human (Homo sapiens), african clawed frog (Xenopus laevis), rainbow trout (Oncorhynchus mykiss), japanese medaka (Oryzias latipes), and zebrafish (Danio rerio). The ECOTOX2-FACTORIAL format uses HepG2, a human liver cell line, with measurements taken at 24 hours after chemical dosing in a 24-well plate. ATG_hAR_EcoTox2 is one of 29 assay components calculated in the ATG_EcoTox2 assay. It is designed to make measurements of mRNA induction, a form of inducible reporter, as detected with fluorescence intensity signals by Reverse transcription polymerase chain reaction (RT-PCR) and Capillary electrophoresis technology.The assay endpoint ATG_hAR_EcoTox2 was analyzed in the positive analysis fitting direction relative to DMSO as the negative control and baseline of activity. Using a type of inducible reporter, measures of mRNA for gain-of-signal activity can be used to understand the reporter gene at the transcription factor-level as they relate to the gene AR. Furthermore, this assay endpoint can be referred to as a primary readout, because this assay has produced multiple assay endpoints where this one serves a reporter gene function. To generalize the intended target to other relatable targets, this assay endpoint is annotated to the nuclear receptor intended target family, where the subfamily is steroidal.
Human liver HepG2 cells are transiently transfected with multiple reporter transcription units (MRTUs) in 6-well plates using FuGene 6 reagent (Roche; 3 ml FuGene/1 mg DNA). The MRTU constructs are regulated by a cis-regulating element (promoter). Each RTU expresses a GAL4-UAS that regulates the transcription of a nearby target reporter gene sequence. A major difference between the CIS and TRANS system is that in CIS activities of endogenous TFs are measured, whereas the TRANS assay evaluates changes in activities of exogenous, chimeric NR-Gal4 proteins. […] At the end of 24 hour incubation, total RNA was isolated using TriZol reagent (Invitrogen). The isolated RNA is then reverse-transcribed using oligo(dT) primer and Mo-MLV reverse transcriptase (Invitrogen) with DNAse I (Ambion) treatment for 30 min. The one-tenth of the produced cDNA was amplified by PCR using Taq DNA polymerase (Invitrogen) and two reporter sequence-specific primers. […] The fragments were purified using Qiaquick PCR columns (Qiagen), analyzed on an ABI 3130xL genetic analyzer (Applied Biosystems) with peak positions identified by using a set of X-rhodamine (ROX)-labeled MapMarker1000 molecular weight standards (BioVentures). […]

SMILES | outcome
CC(c1cc2ccccc2s1)N(O)C(N)=O (centres undefined) | inactive
CC(C)(Oc1ccc(C2CC2(Cl)Cl)cc1)C(=O)O (centres undefined) | inactive
Cc1ccc(C)c(OCCCC(C)(C)C(=O)O)c1 | inactive
CC(C)OC(=O)C(C)(C)Oc1ccc(C(=O)c2ccc(Cl)cc2)cc1 | inactive
